Experimental data as given in the supplement of paper PMC6555819.

Columns and labels:
Test in all cases: PBM binding z-score (relative to random genomic background probes); higher = stronger binding; sequences stand for … in GC…GCGATTGACAGCGTAGAATGAAGG
[1] = test system: FXR:RXRa (NR concentration 270 nM, RXRa partner concentration 90 nM)
Procedure, shortened: (§1)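 Binding buffer was PBS pH 7.4 with 2% milk, 0.02% Triton X-100, 1 mM DTT, 0.2 mg/mL BSA and 0.4 mg/ml salmon testes DNA. In it, ligand-free nuclear receptor dimers were incubated 1 h on custom Agilent 4×180K protein-binding microarrays carrying double-stranded probes. Antibodies against each partner (one per run) detected binding, and z-scores were calculated against random background probes after regression normalization of scanned fluorescence.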

[2] = test system: LXRa:RXRa (NR concentration 270 nM, RXRa partner concentration 90 nM)
Procedure, shortened: as §1

[3] = test system: LXRa homodimer (NR concentration 270 nM)
Procedure, shortened: as §1

[4] = test system: LXRb:RXRa (NR concentration 270 nM, RXRa partner concentration 90 nM)
Procedure, shortened: as §1

[5] = test system: LXRb homodimer (NR concentration 270 nM)
Procedure, shortened: as §1

[6] = test system: PPARa:RXRa (NR concentration 270 nM, RXRa partner concentration 90 nM)
Procedure, shortened: as §1

[7] = test system: PPARg:RXRa (NR concentration 180 nM, RXRa partner concentration 90 nM)
Procedure, shortened: as §1

[8] = test system: PPARg:RXRa 270nM:90nM, anti-RXR (NR concentration 270 nM, RXRa partner concentration 90 nM)
Procedure, shortened: as §1

[9] = test system: PPARg:RXRa 30nM:10nM, anti-RXR (NR concentration 30 nM, RXRa partner concentration 10 nM)
Procedure, shortened: as §1

[10] = test system: PPARg:RXRa 90nM:30nM, anti-RXR (NR concentration 90 nM, RXRa partner concentration 30 nM)
Procedure, shortened: as §1

[11] = test system: PPARg:RXRa DBDmut IVT, anti-RXR (DBD mutation: RXRa K156A/R161A, NR concentration 270 nM, RXRa partner concentration 90 nM)
Procedure, shortened: as §1

[12] = test system: PPARg:RXRa IVT, anti-PPARg (NR concentration 270 nM, RXRa partner concentration 90 nM)
Procedure, shortened: as §1

[13] = test system: PPARg DBDmut:RXRa IVT, anti-PPARg (DBD mutation: PPARg1 K132A/R137A, NR concentration 270 nM, RXRa partner concentration 90 nM)
Procedure, shortened: as §1

[14] = test system: PPARg DBDmut IVT, anti-PPARg (DBD mutation: PPARg1 K132A/R137A, NR concentration 270 nM)
Procedure, shortened: as §1

[15] = test system: PPARg homodimer (NR concentration 180 nM)
Procedure, shortened: as §1

[16] = test system: PXR:RXRa (NR concentration 270 nM, RXRa partner concentration 90 nM)
Procedure, shortened: as §1

[17] = test system: PXR homodimer (NR concentration 270 nM)
Procedure, shortened: as §1

[18] = test system: RARa:RXR (NR concentration 270 nM, RXRa partner concentration 90 nM)
Procedure, shortened: as §1

[19] = test system: RARa homodimer (NR concentration 270 nM)
Procedure, shortened: as §1

[20] = test system: RARb:RXRa (NR concentration 270 nM, RXRa partner concentration 90 nM)
Procedure, shortened: as §1

Sequence	PBM binding z-score [1]	PBM binding z-score [2]	PBM binding z-score [3]	PBM binding z-score [4]	PBM binding z-score [5]	PBM binding z-score [6]	PBM binding z-score [7]	PBM binding z-score [8]	PBM binding z-score [9]	PBM binding z-score [10]	PBM binding z-score [11]	PBM binding z-score [12]	PBM binding z-score [13]	PBM binding z-score [14]	PBM binding z-score [15]	PBM binding z-score [16]	PBM binding z-score [17]	PBM binding z-score [18]	PBM binding z-score [19]	PBM binding z-score [20]
CCTTACGGGTCACTGACAGTTTATAGCATTTGGA	5.44	4.17	0.494	3.4	-0.118	5.18	4.21	4.37	1.57	3.25	3.68	3.57	0.77	0.36	2.21	4.38	0.495	4.35	1	3.9
TCTTGTAGATCAAAGGTTAGGAAAGCCGAAGCCT	1.26	1.45	-0.217	1.24	-0.196	4.06	7.63	7.57	7.89	9.05	2.13	3.42	0.503	0.103	1.92	1.04	-0.482	2.02	0.262	1.4
ACTTCCGGGTCAACGAGGTTATAGCACGCGTATA	6.37	4.46	0.851	4.24	1.38	5.23	6.06	5.53	2.51	4.51	4.21	5.27	1.78	0.785	3.05	4.91	6.49	4.87	0.82	3.97
GTACCAAGGTGAATACGTCGTTGATGAGTAGGCG	0.119	-0.0604	-0.411	-0.17	-0.867	0.781	0.854	0.362	0.117	0.456	1.17	1.59	-0.251	-0.137	-0.116	-0.261	-0.456	0.186	0.0524	1.03
GTTACAGGGTCAGCTAGAGGCCAGAGTATGGAAA	4.39	3.18	-0.168	2.39	0.166	4.41	3.35	3.64	0.837	2.63	1.9	2.79	0.0715	-0.0967	2.41	3.39	0.141	3.88	0.709	4.27
TCGAGTAGGTTAGGGGAATTCAGAATGGCGTCGA	-0.0318	-0.209	-0.147	0.224	-0.435	0.565	0.159	1.02	1.11	1.18	2.13	1.78	0.128	-0.466	0.866	-0.0984	0.0558	-0.0883	0.338	0.249
AGAGTGAGGTTATTAAGATCAGGGAATTGCGGTC	1.77	1.58	0.813	1.94	0.987	2.46	0.616	1.31	0.245	1.12	0.817	0.889	0.661	0.468	2.05	1.43	1.67	1.5	1.44	1.7
TAGCCTAGCTCATGGGCCAGTATACCACGCGAAC	-0.822	-0.837	-0.369	-0.9	-0.798	-0.776	0.282	-0.783	-0.762	-1.03	-1.04	-0.618	0.0751	-0.524	-0.407	-0.739	-0.677	-0.584	-0.475	-0.413
AGAATGAGGTTATTAAGATCAGCGAATTGCGGTC	1.3	1.23	0.0436	1.11	-0.0862	2.49	1.47	1.85	0.288	1.29	3.16	2.5	0.614	0.292	0.609	1	0.607	1.22	0.18	1.27
TCTGCTAGGTCAGTTGGTCATCTAACGAGCTGCC	1.16	0.727	-0.519	0.51	0.317	1.66	0.954	2.16	1.52	2.1	2.75	3.27	0.685	0.261	0.396	0.316	-0.767	0.721	-0.587	3.47
GCATATAGGTAATACAAGGTGAACGTCCGATTGT	0.337	1.82	0.257	0.685	-0.32	1.55	1.47	1.12	0.658	0.861	4.57	3.63	0.578	0.846	0.673	0.252	0.124	1.37	0.675	0.51
AGAATGAGGTTATTAAGATCAGGAAATTGCGGTC	1.33	1.7	0.37	1.3	-0.00704	2.59	1.63	1.8	0.356	1.47	2.71	2.49	1.18	0.481	0.657	1.3	0.566	1.3	0.579	1.42
TCATATAGGTAAAGGTGAAGGTCGAACGATATGA	1.28	1.29	-0.098	1.57	0.0286	3.41	4.01	4.29	4.42	4.54	4.25	4.21	1.49	1.44	1.37	1.57	0.53	2	0.708	2.45
TCTGCTAGGACAACGATGGTCAGCTAATCTGCTA	-0.541	-0.708	-0.957	-0.773	-0.823	-0.569	-0.0545	0.0795	0.983	0.581	0.636	-0.317	-0.808	-0.587	-1.47	-0.66	-1.33	-0.497	-0.832	0.175
TCTAGCAGGCCAGAGGGCCACTCAAGAGGTACGG	-0.266	-0.338	-0.799	-0.58	-1.64	0.104	0.795	1.97	1.77	1.71	0.914	-0.0389	-0.285	-0.851	-0.331	-0.535	-0.284	-0.732	-0.342	0.248
